SMILES strings stand for the structures. Activity calls are given as the source filed them.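 How the source made its calls: active means inhibition above 20% together with a positive visual image hit; inconclusive means visual image hit but inhibition not above 20%; inactive means no visual image hit.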

This assay in a line: inhibitors of TNFa-induced NFkB p65 translocation, primary screen, imaging, HUVEC, MLSMR starter and 10KST1 sets (AID 438).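 Further: compound added about 3h40 before a 20 min TNFalpha stimulation.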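 On inhibition: signal is the nuclear over cytoplasmic p65 intensity ratio per well.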 The conditions noted are these: HUVEC TNFa-induced p65 nuclear translocation; cell count: measured here: nuclei count (cytotoxicity indicator), at 2.08 µM; inhibition: at 2 µM, stronger effect = higher value, 0% TNFa-plus-vehicle, 100% no-TNFa wells.
With `Cc1cccc(C)c1N1C(=O)C2ON(c3ccccc3)C(c3ccncc3)C2C1=O` (stereo not drawn), the inhibition is -1.4% (inactive) and the cell count worked out at 382.

Regarding `COc1ccc(C2C=C(c3ccc(Cl)cc3)Nc3nc(NC(C)=O)nn32)cc1` (stereo not drawn), the cell count was 325 and the inhibition is 1.9% (inactive).

In the case of `CC(C)Cc1ccc(C(C)C(=O)O)cc1` (stereo not drawn), the inhibition is -0.8% (inactive) and the cell count came out at 604.

With `COCCCNc1nc(-c2ccncc2)nc2ccccc12`, the inhibition was 1.9% (inactive) and the cell count amounted to 419.

As for `CCCOC(=O)C1[C@H]2C(=O)N(Cc3ccco3)C[C@]23C=C[C@H]1O3` (stereo partly drawn), the cell count stood at 337 and the inhibition was -2.3% (inactive).

For the compound `COc1ccc(CNC(=O)[C@H](C)NC(=O)C2CCN(S(=O)(=O)c3ccc(C)cc3)CC2)cc1`, the cell count came out at 299 and the inhibition was 10.2% (inactive).

Consider `N#C/C(=N\O)c1nc(-c2ccccc2)cs1`, for which the cell count came to 302 and the inhibition was -1.9% (inactive).

As for `Oc1ccc(Br)cc1-c1cc(-c2ccccc2F)[nH]n1`, the cell count stood at 293 and the inhibition is 13% (inactive).

Turning to `COc1ccc(/C(O)=C2/C(=O)C(=O)N(CCN3CCOCC3)C2c2ccccn2)cc1OC` (stereo not drawn), the cell count worked out at 409 and the inhibition is -7.4% (inactive).

As to `CCOc1ccc(/C(O)=C2/C(=O)C(=O)N(c3nc(C)c(C)s3)C2c2ccco2)cc1` (stereo not drawn), the cell count came out at 326 and the inhibition is 13.9% (inactive).

As to `O=C1C2ON(c3ccccc3)C(c3ccncc3)C2C(=O)N1c1ccccc1` (stereo not drawn), the cell count was found to be 359 and the inhibition is -4.2% (inactive).

`CCOC(=O)N1CCN(/C=C(\C#N)c2nc3ccccc3s2)CC1`: the inhibition was -3.2% (inactive) and the cell count stood at 357.

As to `CCOc1ccc(C2C(C(=O)c3ccc(C)o3)=C(O)C(=O)N2CCN2CCOCC2)cc1OC` (stereo not drawn), the cell count amounted to 248 and the inhibition is -6% (inactive).

For `CC(C)(C)c1ccc(C(O)CCCN2CCC(C(O)(c3ccccc3)c3ccccc3)CC2)cc1` (stereo not drawn), the inhibition is 6.8% (inactive) and the cell count was 520.
